Activity calls are given as the source filed them. The calls were made as follows: active = hit-call score of the fitted dose curve at least 0.9, where 1 is the maximum; inactive = score below 0.9.
What follows are molecules tested on TIMP metallopeptidase inhibitor 1 (TIMP1), TIMP1 (gene 7076) (assay: BSK_hDFCGF_TIMP1: BioMAP Diversity Plus: hDFCGF Assay for TIMP metallopeptidase inhibitor 1 (TIMP1) Biomarker Activity (AID 2283062)). Conditions: primary human foreskin fibroblasts; actives raise or lower the signal.
Method in brief: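 Human foreskin fibroblast primary cultures dosed for 24 h; secreted/surface TIMP-1 quantified by ELISA. Bidirectional curve fitting against DMSO baseline; cytotoxicity tracked in parallel cultures by SRB total-protein staining.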
CCCCOC(=O)CC(CC(=O)OCCCC)(OC(C)=O)C(=O)OCCCC was tested, and the outcome was “inactive”. CCCCCCCCCCCC[N+](C)(C)C was tested, and the outcome was “inactive”. For Clc1ccccc1C(c1ccccc1)(c1ccccc1)n1ccnc1, the AC50 was 9.85 µM (active). For O=c1c(-c2ccc(O)cc2)coc2cc(O)cc(O)c12, the outcome was “inactive”. With CCO[Si](CCCNC(N)=O)(OCC)OCC the outcome was “inactive”. In the case of CCCCCCCCCC(=O)O, the outcome is reported as “inactive”. For CCCCCCCC[Si](OCC)(OCC)OCC, the outcome was “inactive”. With CCCCCCCCCCCCO the AC50 was 36.4 µM (active). With CCCC(=O)OCCC(C)C the outcome was “inactive”. In the case of c1ccc2n[nH]nc2c1, the outcome is reported as “inactive”. With O=CCCCC=O the AC50 was 13.9 µM (active). With COc1ccc2cc(S(=O)(=O)N[C@H](CC(=O)N[C@H](Cc3ccc(CN4[C@H](C)CCC[C@@H]4C)cc3)C(=O)N(C)C(C)C)c3ccc4c(c3)OCO4)ccc2c1 the AC50 was 37.4 µM (active). Cc1ccc2oc(CN(Cc3ccccc3)C(=O)Nc3c(F)cc(F)cc3F)c(-c3ccc(Cl)cc3)c2c1 was tested, and the outcome was “inactive”. With Cc1ncc(CO)c(CO)c1O the outcome was “inactive”. With CC[C@H](NC(=O)c1cc(F)ccc1NS(=O)(=O)c1cccc2cccnc12)c1ccccc1 the outcome was “inactive”. In the case of Cc1ccc(C(C)C)cc1, the outcome is reported as “inactive”.

The molecules below were run on Monokine induced gamma interferon (MIG), CXCL9 (gene 4283) (assay: BSK_hDFCGF_MIG: BioMAP Diversity Plus: hDFCGF Assay for Monokine induced gamma interferon (MIG) Biomarker Activity (AID 2283063)). Conditions: primary human foreskin fibroblasts; actives raise or lower the signal.
Method in brief: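 MIG/CXCL9 measured by ELISA 24 h after dosing primary human skin fibroblasts. Activity fitted in both directions against DMSO controls. Cytotoxicity was checked in parallel cultures by SRB staining read at 560 nm.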
For CCCCOC(=O)CC(CC(=O)OCCCC)(OC(C)=O)C(=O)OCCCC, the outcome was “inactive”. For OC12N=C(c3ccccc3)SC1Cc1cc(Cl)ccc12 (centres undefined), the outcome was “inactive”. For CCCCCCCCCCCC[N+](C)(C)C, the AC50 was 30.6 µM (active). Clc1ccccc1C(c1ccccc1)(c1ccccc1)n1ccnc1 was tested, and the AC50 was 8.88 µM (active). With O=C=NCCCCCCN=C=O the outcome was “inactive”. For CCCCCc1ccc(N)cc1, the outcome was “inactive”. For O=C(OCCCCCCOC(=O)c1ccccc1)c1ccccc1, the outcome was “inactive”. For C[C@]12CC[C@@H]3c4ccc(O)cc4CC[C@H]3[C@@H]1CCC2=O, the outcome was “inactive”. With O=c1c(-c2ccc(O)cc2)coc2cc(O)cc(O)c12 the outcome was “inactive”. In the case of C[C@]12CC[C@@H]3c4ccc(O)cc4CC[C@H]3[C@@H]1CC[C@H]2O, the outcome is reported as “inactive”. For CCCCCCCCCCCO, the AC50 was 32.1 µM (active). Oc1ccc2ccccc2c1 was tested, and the outcome was “inactive”. For O=C1c2ccccc2C(=O)N1CCc1noc(-c2ccc(CN3CCCCCC3)s2)n1, the outcome was “inactive”. In the case of CCO[Si](CCCNC(N)=O)(OCC)OCC, the outcome is reported as “inactive”. In the case of CCCOC(=O)c1cc(O)c(O)c(O)c1, the AC50 is reported as 10.8 µM (active). In the case of CCCCCCCCCC(=O)O, the outcome is reported as “inactive”. For CN(C[C@@H](CC[N+]12CCC(C3CCCCC3)(CC1)CC2)c1ccc(Cl)c(Cl)c1)C(=O)c1cc(C(F)(F)F)cc(C(F)(F)F)c1, the AC50 was 10.3 µM (active). For Cc1cn([C@H]2C[C@H](N=[N+]=[N-])[C@@H](CO)O2)c(=O)[nH]c1=O, the outcome was “inactive”. For Cc1cc(F)ccc1-c1cc(N2CC[C@@H](O)[C@H]2CO)ncc1N(C)C(=O)C(C)(C)c1cc(C(F)(F)F)cc(C(F)(F)F)c1, the AC50 was 15.8 µM (active). In the case of CC[C@@H]1C[C@H](N(Cc2cc(C(F)(F)F)cc(C(F)(F)F)c2)C(C)=O)c2cc(C(F)(F)F)ccc2N1C(=O)OC(C)C, the outcome is reported as “inactive”. In the case of CC(=O)N1CCN(c2ccc(OC[C@H]3CO[C@](Cn4ccnc4)(c4ccc(Cl)cc4Cl)O3)cc2)CC1, the AC50 is reported as 36.9 µM (active). With CCCCCCCC[Si](OCC)(OCC)OCC the outcome was “inactive”. In the case of O=C1CCC(C2CCCCC2)CC1, the outcome is reported as “inactive”. CN1C(=O)N(c2ccccc2Br)Cc2cnc(Nc3ccc4c(c3)OCC(CO)O4)nc21 (centres undefined) was tested, and the AC50 was 22.2 µM (active). In the case of CN(C)c1ccc(C(=C2C=CC(=[N+](C)C)C=C2)c2ccc(N(C)C)cc2)cc1, the AC50 is reported as 5.26 µM (active). In the case of CCCCCCCCCCCCO, the AC50 is reported as 33.3 µM (active). In the case of CCCC(=O)OCCC(C)C, the outcome is reported as “inactive”. With c1ccc2n[nH]nc2c1 the outcome was “inactive”. O=CCCCC=O was tested, and the AC50 was 32.4 µM (active). With COc1ccc2cc(S(=O)(=O)N[C@H](CC(=O)N[C@H](Cc3ccc(CN4[C@H](C)CCC[C@@H]4C)cc3)C(=O)N(C)C(C)C)c3ccc4c(c3)OCO4)ccc2c1 the AC50 was 33.3 µM (active). In the case of Cc1ccc2oc(CN(Cc3ccccc3)C(=O)Nc3c(F)cc(F)cc3F)c(-c3ccc(Cl)cc3)c2c1, the outcome is reported as “inactive”. With O=c1ccc2ccccc2o1 the outcome was “inactive”. Cc1ncc(CO)c(CO)c1O was tested, and the outcome was “inactive”. Cc1cccc2ccccc12 was tested, and the outcome was “inactive”. For CCCCCCCCN(C)CCCCCCCC, the outcome was “inactive”. In the case of Cc1occc1C(=O)Nc1ccc(C(=O)N2CCC(F)(F)/C(=C\C(=O)N3CCC(N4CCCCC4)CC3)c3ccccc32)cc1, the outcome is reported as “inactive”. In the case of CC[C@H](NC(=O)c1cc(F)ccc1NS(=O)(=O)c1cccc2cccnc12)c1ccccc1, the outcome is reported as “inactive”. With Cc1ccc(C(C)C)cc1 the outcome was “inactive”.

— PubChem BioAssay (EPA / NIEHS)
